From PubChem BioAssay (NCI)
Compounds without any hit were thinned out: in the full panel of roughly 83,000, 20% have a hit.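 How to read the values: 0–100, growth inhibition (40 = 60% inhibited); 0, no net growth; -100 to 0, cell death (-40 = 40% of starting cells died; -100 = all dead).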 Values without a mark were called inactive. Activity calls are given as the source filed them. How the source made its calls: active means growth percent below 10; inactive means the rest.

System: DU-145 prostate
Assay: NCI-60 one-dose screen, 48 h (100 = growth as untreated, 0 = no growth, -100 = all killed)
Details: 10 µM unless noted

Q: `O=C(Nc1ncc(Cc2ccccc2)s1)c1sc2ccccc2c1Cl` was tested. Which growth did it give?
A: The growth was 17%.

Q: How did the growth turn out when `Cc1ccccc1N1CCN(C(=S)c2ccccc2)CC1` was run?
A: The growth was 114%.

Q: Which growth does the source give for `CC(C)(C)c1ccc(S(=O)(=O)Oc2ccc(-c3sc4cc(OS(=O)(=O)c5ccc(C(C)(C)C)cc5)ccc4c3C(=O)c3ccc(OCCN4CCCCC4)cc3)cc2)cc1` here?
A: The growth was 114%.

Q: For `CCn1cc(C(=O)N/N=C/c2ccccc2)c(=O)c2cc(F)c(N3CCNC(C)C3)c(F)c21` (stereo not given), which growth is on record?
A: Its growth is -87.9% (active).

Q: Which growth does the source give for `COC1/C=C/OC2(C)Oc3c(C)c(O)c4c(O)c(c(/C=N/N(c5ccccc5)c5ccccc5)c(O)c4c3C2=O)NC(=O)C(C)=C/C=C/C(C)C(O)C(C)C(O)C(C)C(OC(C)=O)C1C` (stereo not given) here?
A: The growth was 90.1%.

Q: How did the growth turn out when `CS(=O)(=O)c1ccc(-c2nc3ccccc3n2CC(=O)N/N=C/c2ccccc2)cc1` was run?
A: The growth was 111%.

Q: For `CC(=O)O[C@H]1CC[C@]2(C)[C@H]3CC=C4[C@@H]5CC(C)(C)CC[C@]5(C(=O)N5CCN(CCC#N)CC5)CC[C@@]4(C)[C@]3(C)CC[C@H]2C1(C)C`, which growth is on record?
A: The growth was 57.8%.

Q: Which growth does the source give for `C[N+]1=C(/C=C/c2ccccc2Cl)C(C)(C)c2ccccc21` here?
A: Its growth is 94.5%.

Q: `COC(=O)/C=C1/SC(=Nc2ccc(F)cc2)N(CCc2c[nH]c3ccc(O)cc23)C1=O` was tested. Which growth did it give?
A: The growth was 37.2%.

Q: `Cc1c2ccccc2nc2cc3c(cc12)[C@H]1CC[C@]2(C)C(=O)CC[C@H]2[C@@H]1CC3` was tested. Which growth did it give?
A: The growth was 106%.

Q: How did the growth turn out when `O=C(/C=C/C12c3ccccc3C(c3ccccc31)C1C(=O)NC(=O)C12)c1ccco1` (stereo not given) was run?
A: Its growth is -0.301% (active).

Q: `CC(C)Cc1nc(Nc2ccccc2)[nH]c(=O)c1C#N` was tested. Which growth did it give?
A: The growth was 70.8%.

Q: With `CN(C)/C(N)=N/N=C(\c1ccccc1)c1ccccn1` as the compound, how does the growth read?
A: Its growth is 97.7%.

Q: `CS(=O)(=O)Nc1cc(-c2ccc3ncnc(Nc4ccc5c(cnn5Cc5ccccc5F)c4)c3c2)cnc1Cl` was tested. Which growth did it give?
A: The growth was 51.9%.

Q: Which growth does the source give for `Nc1cc(-c2ccc(Cl)cc2)nn1-c1nnc(/C=C/c2ccco2)c(=O)[nH]1` here?
A: The growth was 63.3%.

Q: Which growth does the source give for `CCCN(CCSSCCNc1nc(N(C)O)nc(N(C)O)n1)c1nc(N(C)O)nc(N(C)O)n1` here?
A: The growth was 54.4%.

Q: Which growth does the source give for `Cc1nc([P+](c2ccccc2)(c2ccccc2)c2ccccc2)c(N2CCCCC2)o1` here?
A: Its growth is 30.2%.

Q: With `CCN(CC)CCn1c2ccc(OC)cc2c2sc3cc(O)ccc3c(=O)c21` as the compound, how does the growth read?
A: Its growth is 42.7%.

Q: Which growth does the source give for `O=C(NCCCCCCNC(=O)OCc1ccc2c(Cl)cc(Cl)c(O)c2n1)OCc1ccc2c(Cl)cc(Cl)c(O)c2n1` here?
A: Its growth is -50.4% (active).

Q: How did the growth turn out when `O=C(Nc1cccnc1Nc1ccc(Cl)cc1)c1cn(Cc2cccc(Oc3ccccc3)c2)nn1` was run?
A: Its growth is 59.7%.

Q: Which growth does the source give for `Cc1ccc2c(c1)sc1nc(-c3c[nH]c4ccccc34)c(Nc3ccccc3)n12` here?
A: The growth was 108%.

Q: With `CN1c2ccccc2S(=O)(=O)n2c(SCC(=O)Nc3nc4ccc(F)cc4s3)nnc21` as the compound, how does the growth read?
A: The growth was 125%.

Q: `COC12C=C/C(=C(/C(=O)OCc3csc(SC)n3)C(=O)CCCCCCCCC3(OC)C=C/C(=C(/C(=O)OCc4cnc(SC)s4)C(=O)CCCCCCCC1)O3)O2` (stereo not given) was tested. Which growth did it give?
A: The growth was 50.3%.

Q: Which growth does the source give for `Nc1[nH]nc2nc(-c3ccccc3)n3c4ccccc4nc3c12` here?
A: Its growth is 117%.

Q: With `CS(=O)/C(C#N)=C\C=C\c1cccc(Cl)c1` (stereo not given) as the compound, how does the growth read?
A: Its growth is 23.1%.

Q: `CN(C)CCCC1(c2ccc(F)cc2)OCc2cc(-c3csc4ccccc34)ccc21` (stereo not given) was tested. Which growth did it give?
A: Its growth is -0.822% (active).

Q: Which growth does the source give for `COCCn1cc(-c2csc(-c3c[nH]c4ccccc34)n2)c2cccnc21` here?
A: Its growth is 62.3%.

Q: With `O=S(=O)(NCCNc1nccc(-c2c(-c3ccc(F)c(O)c3)nc3sccn23)n1)c1ccc(Cl)cc1` as the compound, how does the growth read?
A: The growth was 44%.

Q: Which growth does the source give for `Cc1cccc(NC(=O)N/C(N)=N/c2nc3ccccc3s2)c1` here?
A: Its growth is 34.6%.

Q: With `N#Cc1c(-c2cccc(Cl)c2)cc(-c2cccnc2)[nH]c1=O` as the compound, how does the growth read?
A: The growth was 94.9%.

Q: For `C=CC(CC(c1ccccc1)(c1ccccc1)c1ccccc1)N(CC)CC` (stereo not given), which growth is on record?
A: The growth was 58.8%.

Q: For `C/C(=C(\c1ccc(OCCN2CCCCCC2)cc1)c1ccc(OC(=O)c2ccccc2)cc1)c1ccc(Cl)cc1`, which growth is on record?
A: The growth was 66.1%.

Q: `O=C(/C=C/c1ccccc1)c1ccc(-n2cc(CN3CCN(c4cc5c(cc4F)c(=O)c(C(=O)O)cn5C4CC4)CC3)nn2)cc1` was tested. Which growth did it give?
A: The growth was 76.3%.

Q: How did the growth turn out when `CCCCCCCCCCCCCCCCCCOc1ccccc1CC(=O)NCC[N+](C)(C)C` was run?
A: The growth was 44.3%.

Q: Which growth does the source give for `CCN(CC)CCOc1ccc(/C(=C(\C)Cc2ccc(OC)cc2)c2ccc(OC(=O)NCc3ccccc3)cc2)cc1` here?
A: The growth was 78.9%.

Q: `COc1cc([C@@H](CCO)C[C@H](C)c2ccc3ccccc3c2)cc(OC)c1OC` was tested. Which growth did it give?
A: Its growth is 47.1%.

Q: With `CCOC(=O)/C(=C(/C)NCC(C)C)c1cc(O)c(O)c2c(C)cc(=O)[nH]c12` as the compound, how does the growth read?
A: Its growth is 64.5%.

Q: For `COc1ccc(/C=C2\c3cc(OC)c(OC)c(OC)c3CC[C@@H]2O)cc1F`, which growth is on record?
A: Its growth is 19.5%.

Q: With `O=c1oc2c(cc1-c1ccccc1)c[n+]([O-])c1ccccc21` as the compound, how does the growth read?
A: The growth was 103%.

Q: Which growth does the source give for `CN1C(=O)/C(=C/c2ccc(C(=O)Nc3ncc(Cc4cccc(C(F)(F)F)c4)s3)cc2)SC1=S` here?
A: The growth was 68.5%.
